# “And” between values parts separate entries of the source, which are not always exact repeats. Identical values can stand only once. Results filed as inconclusive are left out. The source made the active and inactive calls. The call rests on the fitted dose curve; in most records, active means well fitted curve in the direction sought with a large enough effect in the signal ratio, with a control signal flat; inconclusive means small, poorly fitted or top-dose-only effect, or a change in a side signal; inactive means no such curve, though single readings can be large or run the other way; the % refers to the signal ratio.
# Molecular target: Glucocorticoid receptor (Homo sapiens) (UniProt P04150)
# Experiment: qHTS assay for small molecule agonists of glucocorticoid receptor signaling (AID 588532)
# Conditions: HeLa MMTV-bla, beta-lactamase ratio, agonist, 18 h; stronger effect = higher value; percent of dexamethasone control, DMSO zero
# Excerpt: NIH Chemical Genomics Center [NCGC] U.S. Environmental Protection Agency [EPA] National Institutes of Environmental Health Sciences [NIEHS] National Toxicology Program [NTP] NCGC Assay Overview The Glucocorticoid receptor (GR), a nuclear receptor subfamily member and its natural ligands includes […] etc. The GR is a validated drug target for inflammation. GR ligands such as dexamethasone are clinically available as anti-inflammatory drugs. Glucocorticoids implicate role in carbohydrate, protein and lipid metabolisms and programmed cell death. They are also a component of many chemotherapy regimens for the treatment of leukemias, lymphomas, and myelomas because of their role in the induction of apoptosis.
# NCGC Assay Protocol Summary Using a beta-lactamase reporter-gene under control of glucocorticoid response element (GRE), a cell-based assay [CellSensor MMTV-bla HeLa cell line assay developed by Invitrogen] was used to measure GR ligands signaling. CellSensor MMTV-bla HeLa cells were used with assay medium containing 1% charcoal/dextran treated FBS, 0.1 mM NEAA, 1 mM sodium pyruvate and 25mM HEPES. The assay was performed in clear bottom black Greiner 1536-well plates. Dexamethasone and Mifepristine were used in the screen as agonist and antagonist positive controls respectively. Library compounds were measured for their ability to stimulate the reporter gene activity. Compounds were screened in a titration series in 1536-well format. The fluorescence intensity (405 nm excitation, 460/530 nm emission) was measured using an EnVision plate reader. Data was normalized relative to Dexamethasone control (0.1 uM, 100%), and DMSO only wells (basal, 0%). Concentration-response titration points for each compound were fitted to the Hill equation yielding concentrations of half-maximal stimulation (EC50) and maximal response (efficacy) values. qHTS protocol for GR beta-lactamase assay in agonist mode [Step] [Parameter] [Value] [Description] 1. Reagent; 6 uL; 1500 cells/well 2. Incubation; 37 C for 3-5 hrs 3. Compounds; 23 nL; 0.59 nM to 92 uM 4. Controls (Dexamethasone); 23 nL, - One column with dose response, start 4.6uM, 1:3 dilutions in duplicates - Final concentrations of 0.1 uM and 2 nM in two columns 5. Incubation; 37 C for 18 hrs 6. Detection reagent; 1 uL of CCF4-dye 7. Incubation; RT for 2 hrs 8. Detection; Fluorescence; Envision plate reader
# Sequence of Glucocorticoid receptor (Homo sapiens) (P04150 whole entry, looked up): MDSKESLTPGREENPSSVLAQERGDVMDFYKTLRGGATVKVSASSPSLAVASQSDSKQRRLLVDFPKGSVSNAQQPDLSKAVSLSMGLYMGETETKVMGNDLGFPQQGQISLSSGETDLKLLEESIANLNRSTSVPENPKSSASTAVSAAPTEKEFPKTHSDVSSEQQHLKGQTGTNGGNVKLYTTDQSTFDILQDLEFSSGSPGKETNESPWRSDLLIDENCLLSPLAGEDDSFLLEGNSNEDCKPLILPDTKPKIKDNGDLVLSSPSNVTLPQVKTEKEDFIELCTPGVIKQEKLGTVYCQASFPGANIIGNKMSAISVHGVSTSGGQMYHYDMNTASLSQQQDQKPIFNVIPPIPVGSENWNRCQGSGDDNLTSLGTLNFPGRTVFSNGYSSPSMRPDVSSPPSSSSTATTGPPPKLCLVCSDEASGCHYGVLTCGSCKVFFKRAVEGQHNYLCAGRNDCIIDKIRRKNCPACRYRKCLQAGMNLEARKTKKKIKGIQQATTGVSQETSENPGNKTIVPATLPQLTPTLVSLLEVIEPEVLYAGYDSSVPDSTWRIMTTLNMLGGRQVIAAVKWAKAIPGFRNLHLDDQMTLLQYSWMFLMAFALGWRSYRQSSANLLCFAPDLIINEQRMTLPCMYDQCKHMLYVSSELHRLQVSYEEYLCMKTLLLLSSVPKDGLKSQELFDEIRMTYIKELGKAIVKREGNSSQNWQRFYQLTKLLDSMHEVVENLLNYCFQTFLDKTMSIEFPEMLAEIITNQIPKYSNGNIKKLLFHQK
row,Compound,activation
1,CC(C)CCC[C@@H](C)[C@H]1CC[C@H]2[C@@H]3CC=C4C[C@@H](O)CC[C@]4(C)[C@H]3CC[C@]12C,13.5% (inactive)
2,Nc1nccs1,10.5% (inactive)
3,O=c1n(CC2CO2)c(=O)n(CC2CO2)c(=O)n1CC1CO1 (configuration not stated),-4.93% (inactive)
4,OC[C@H]1O[C@@H]2O[C@H]3[C@H](O)[C@@H](O)[C@@H](O[C@H]4[C@H](O)[C@@H](O)[C@@H](O[C@H]5[C@H](O)[C@@H](O)[C@@H](O[C@H]6[C@H](O)[C@@H](O)[C@@H](O[C@H]7[C@H](O)[C@@H](O)[C@@H](O[C@H]1[C@H](O)[C@H]2O)O[C@@H]7CO)O[C@@H]6CO)O[C@@H]5CO)O[C@@H]4CO)O[C@@H]3CO,3.77% (inactive) and 9.85% (inactive)
5,OCc1ccccc1,-0.651% (inactive)
6,C[C@H]1O[C@@H](O[C@H]2[C@@H](O)C[C@H](O[C@H]3[C@@H](O)C[C@H](O[C@H]4CC[C@@]5(C)[C@H](CC[C@@H]6[C@@H]5C[C@@H](O)[C@]5(C)[C@@H](C7=CC(=O)OC7)CC[C@]65O)C4)O[C@@H]3C)O[C@@H]2C)C[C@H](O)[C@@H]1O,-7.98% (inactive)
7,Cc1ccc(S(=O)(=O)NCl)cc1,0.935% (inactive)
8,Oc1cccc(O)c1O,11% (inactive)
9,C[C@H](CCC(=O)O)[C@H]1CC[C@H]2[C@@H]3CC[C@@H]4C[C@H](O)CC[C@]4(C)[C@H]3C[C@H](O)[C@]12C,-6.09% (inactive)
10,CC1=CCC2CC1C2(C)C (configuration not stated),3.24% (inactive)
11,CCOC(C)OCC,-4.92% (inactive)
12,CC1=CC(=O)NS(=O)(=O)O1,-3.71% (inactive)
13,C=CC(C)(O)CC/C=C(\C)CCC=C(C)C (configuration not stated),1.37% (inactive)
14,[O-][N+](=Nc1ccccc1)c1ccccc1,3.15% (inactive)
15,N[C@@H](Cc1cc(I)c(Oc2ccc(O)c(I)c2)c(I)c1)C(=O)O,-18.8% (inactive)
16,OCC(O)CO,2.41% (inactive) and -1.45% (inactive)

row,Compound,activation
1,C[C@H](CCC(=O)O)[C@H]1CC[C@H]2[C@@H]3[C@H](O)C[C@@H]4C[C@H](O)CC[C@]4(C)[C@H]3C[C@H](O)[C@]12C,0.114% (inactive)
2,O=P(O)(O)O,-2.92% (inactive)
3,OCl,-3.26% (inactive)
4,CO[C@@H]1[C@H](OC(=O)/C=C/C=C/C=C/C=C/C(=O)O)CC[C@]2(CO2)[C@H]1[C@@]1(C)O[C@@H]1CC=C(C)C,-1.18% (inactive)
5,CO/N=C(/C(=O)N[C@@H]1C(=O)N2C(C(=O)O)=C(COC(N)=O)CS[C@H]12)c1ccco1,5.73% (inactive)
6,CC(C)CCCCCCc1ccc(O)cc1,-1.88% (inactive)
7,OB(O)O,-3.94% (inactive) and -21.4% (inactive)
8,Nc1ccc(N=Nc2ccccc2)c(N)n1,-10.4% (inactive) and 1.07% (inactive)
9,OCCOCCOCCO,-3.1% (inactive) and -7.85% (inactive)
10,C=C(C)C1CC=C(C)CC1 (configuration not stated),-1.86% (inactive) and -2.03% (inactive)
11,CC(C)(C)CC(C)(C)c1ccc(OCCO)cc1,12% (inactive)
12,ClC(Cl)Cl,-4.49% (inactive)
13,NCCO/C=C/[C@H](N)C(=O)O,-5.2% (inactive)
14,CCCCC,1.13% (inactive)
15,CCCCCCCCCCCCCCCCCC(=O)OC[C@@H](O)[C@H]1OC[C@H](O)[C@H]1O,3.63% (inactive)
16,Cc1ccc(S(=O)(=O)O)cc1C,2.36% (inactive)
